According to PubChem BioAssay (EPA / NIEHS):
Results filed as inconclusive are left out. The source made the active and inactive calls. How the source made its calls: active means hit-call score of the fitted dose curve at least 0.9, where 1 is the maximum; inconclusive means response in the unintended direction; inactive means score below 0.9.

Molecular target: Estrogen receptor (Homo sapiens) (UniProt P03372)
Assay: ATG_ERa_TRANS: Attagene TRANS-FACTORIAL HepG2 Assay for human Estrogen Receptor alpha (ERa) (AID 2282970)
Conditions: HepG2 Attagene TRANS ERa GAL4 reporter, mRNA
Description: ATG_TRANS is a cell-based, multiplexed-readout assay that uses HepG2, a human liver cell line, with measurements taken at 24 hours after chemical dosing in a 24-well plate.ATG_ERa_TRANS is one of 30 assay component(s) measured or calculated from the ATG_TRANS assay. It is designed to make measurements of mRNA induction, a form of inducible reporter, as detected with fluorescence intensity signals by Reverse transcription polymerase chain reaction (RT-PCR) and Capillary electrophoresis technology.Data from the assay component ATG_ERa_TRANS was analyzed into 1 assay endpoint. This assay endpoint, ATG_ERa_TRANS, was analyzed in the positive analysis fitting direction relative to DMSO as the negative control and baseline of activity. Using a type of inducible reporter, measures of mRNA for gain-of-signal activity can be used to understand the reporter gene at the transcription factor-level as they relate to the gene ESR1. Furthermore, this assay endpoint can be referred to as a primary readout, because this assay has produced multiple assay endpoints where this one serves a reporter gene function. To generalize the intended target to other relatable targets, this assay endpoint is annotated to the nuclear receptor intended target family, where the subfamily is steroidal.
Human liver HepG2 cells are transiently transfected with multiple reporter transcription units (MRTUs) in 6-well plates using FuGene 6 reagent (Roche; 3 ml FuGene/1 mg DNA). The MRTU constructs are regulated by a cis-regulating element (promoter). […] A major difference between the CIS and TRANS system is that in CIS activities of endogenous TFs are measured, whereas the TRANS assay evaluates changes in activities of exogenous, chimeric NR-Gal4 proteins. […] At the end of 24 hour incubation, total RNA was isolated using TriZol reagent (Invitrogen). The isolated RNA is then reverse-transcribed using oligo(dT) primer and Mo-MLV reverse transcriptase (Invitrogen) with DNAse I (Ambion) treatment for 30 min. The one-tenth of the produced cDNA was amplified by PCR using Taq DNA polymerase (Invitrogen) and two reporter sequence-specific primers. The PCR products were fluorescently labeled by primer extension with 6-arboxyfluorescein (6-FAM) 5'-labeled reporter sequence-specific primer (2 min at 95 C, 20 s at 68 C and 10 min at 72 C) and these products were digested with 5U of HpaI (New England Biolabs) for 2h at 37 C. […] The raw capillary electrophoresis data was processed using Attagraph software (Attagene).

Estrogen receptor (Homo sapiens), sequence (P03372 whole entry, looked up): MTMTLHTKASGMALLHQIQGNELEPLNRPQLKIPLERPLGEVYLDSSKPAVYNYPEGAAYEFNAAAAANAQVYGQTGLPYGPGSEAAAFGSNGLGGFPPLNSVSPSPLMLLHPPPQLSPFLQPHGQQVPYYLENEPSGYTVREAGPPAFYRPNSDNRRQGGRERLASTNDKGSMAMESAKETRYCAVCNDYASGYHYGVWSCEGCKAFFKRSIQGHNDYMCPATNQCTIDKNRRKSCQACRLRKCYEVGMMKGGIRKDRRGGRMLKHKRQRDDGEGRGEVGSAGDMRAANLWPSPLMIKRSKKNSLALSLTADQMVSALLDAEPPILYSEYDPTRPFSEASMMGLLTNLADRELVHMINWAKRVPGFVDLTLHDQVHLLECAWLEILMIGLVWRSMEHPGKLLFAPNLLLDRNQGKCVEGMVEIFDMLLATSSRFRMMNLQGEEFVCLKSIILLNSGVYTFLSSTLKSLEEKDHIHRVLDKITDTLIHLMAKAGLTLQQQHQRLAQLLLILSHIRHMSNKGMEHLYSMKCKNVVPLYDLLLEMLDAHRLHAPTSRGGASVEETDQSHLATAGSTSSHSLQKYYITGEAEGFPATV

Row | SMILES | outcome | AC50
1 | CC(C)(C)c1cc(CCC(=O)NCCCCCCNC(=O)CCc2cc(C(C)(C)C)c(O)c(C(C)(C)C)c2)cc(C(C)(C)C)c1O | inactive | –
2 | Cc1ccc2c(c1)OCC(=O)CO2 | inactive | –
3 | O=S(=O)(O)c1ccc(Cl)cc1 | inactive | –
4 | CC(C)(C)c1cc(CCC(=O)OCC(COC(=O)CCc2cc(C(C)(C)C)c(O)c(C(C)(C)C)c2)(COC(=O)CCc2cc(C(C)(C)C)c(O)c(C(C)(C)C)c2)COC(=O)CCc2cc(C(C)(C)C)c(O)c(C(C)(C)C)c2)cc(C(C)(C)C)c1O | – | 21.8 µM (active)
5 | OCC(O)CC(F)(F)C(F)(F)C(F)(F)C(F)(F)F (stereo not given) | – | 70.8 µM (active)
6 | NS(=O)(=O)C(F)(F)C(F)(F)C(F)(F)C(F)(F)C(F)(F)C(F)(F)F | – | 13.9 µM (active)
7 | C=CC(=O)OCC(F)(F)C(F)(F)C(F)(F)COC(=O)C=C | inactive | –
8 | CCN(CC)c1ccc(C=O)c(O)c1 | inactive | –
9 | O=C1c2ccccc2C(=O)c2c(Cl)cccc21 | – | 2.88 µM (active)
10 | O=C(F)C1(F)C(F)(F)C(F)(F)C(F)(F)C(F)(F)C1(F)F | inactive | –
11 | CC(C)Nc1ccc(NC(C)C)c2c1C(=O)c1ccccc1C2=O | inactive | –
12 | OCC(F)(F)C(F)(F)C(F)(F)C(F)(F)C(F)(F)C(F)(F)C(F)(F)C(F)(F)CO | – | 0.178 µM (active)
13 | FC(F)(F)C(F)(F)C(F)(F)C(F)(F)C(F)(F)C(F)(F)CC[Si](Cl)(Cl)Cl | inactive | –
14 | Nc1cc([N+](=O)[O-])cc(Cl)c1O | inactive | –
15 | CCCCCCCCn1sc(Cl)c(Cl)c1=O | inactive | –
16 | NC(=O)C(F)(F)C(F)(F)C(F)(F)C(F)F | inactive | –
17 | FC(F)(F)C(F)(F)C(F)(F)C(F)(F)C(F)(F)C(F)(F)C(F)(F)CCI | – | 24.5 µM (active)
18 | CCN(CC)c1ccc(C=O)cc1 | inactive | –
19 | CCN(CCO)S(=O)(=O)C(F)(F)C(F)(F)C(F)(F)C(F)(F)C(F)(F)C(F)(F)C(F)(F)C(F)(F)F | inactive | –
20 | FC(F)(F)C(F)(F)C(F)(F)CC1CO1 (stereo not given) | inactive | –

Row | SMILES | outcome | AC50
21 | OCCCc1cccnc1 | inactive | –
22 | Oc1ccc(C2(c3ccc(O)c(C4CCCCC4)c3)CCCCC2)cc1C1CCCCC1 | inactive | –
23 | C=CC(=O)OCC(F)(F)C(F)(F)C(F)(F)C(F)(F)C(F)(F)C(F)(F)C(F)(F)C(F)F | – | 1.52 µM (active)
24 | OCCC(O)CO (stereo not given) | inactive | –
25 | CCCCCCCCCc1ccc(OCCO)cc1 | inactive | –
26 | CSc1ccc(O)cc1C | – | 11.3 µM (active)
27 | CCOCN(C(=O)CS(=O)(=O)O)c1c(C)cccc1CC | inactive | –
28 | NC(=O)C(F)(F)C(F)(F)C(F)(F)C(F)(F)C(F)(F)C(F)(F)C(F)(F)F | – | 9.95 µM (active)
29 | O=C(c1ccccc1)c1ccc(O)cc1O | – | 1.33 µM (active)
30 | OCC(F)(F)C(F)(F)C(F)(F)CO | inactive | –
31 | CC(C)CCCC(C)CCO (stereo not given) | inactive | –
32 | CNS(=O)(=O)C(F)(F)C(F)(F)C(F)(F)C(F)(F)C(F)(F)C(F)(F)C(F)(F)C(F)(F)F | – | 9.26 µM (active)
33 | C=CCOC(=O)CC(C)C | inactive | –
34 | Brc1ccccn1 | inactive | –
35 | COc1ccccc1C=O | inactive | –
36 | CO[Si](C)(CCC(F)(F)C(F)(F)C(F)(F)C(F)(F)C(F)(F)C(F)(F)F)OC | inactive | –
37 | Cc1cc(C)c(O)c(C(C)(C)C)c1 | inactive | –
38 | O=C(Cl)C(F)(F)C(F)(F)C(F)(F)C(F)(F)C(F)(F)C(F)(F)C(F)(F)F | – | 53.1 µM (active)
39 | OCCCCC(F)(F)C(F)(F)C(F)(F)C(F)(F)F | inactive | –
40 | CCCCOC(=O)[C@H](C)O | inactive | –
